These results are taken from the supplement of paper PMC5940239.

Unmarked numbers belong to inactive results.

For this assay, the system named is Madurella mycetomatis MM55. The assay is described as follows: percent growth relative to solvent control; higher = less inhibition, active = 20 or less. Conditions: 100 µM; 7 days.
On to `Cc1cc(C)n2nc(C(=O)Nc3cc(C(F)(F)F)ccc3N3CCOCC3)nc2n1`, for which the percent growth is 162%.

For the molecule `COc1ccc(Cn2cnc3c(-c4ccco4)nc(Cl)nc32)cc1`, the percent growth is 82.7%.

In the case of `COc1ccc(N(CCc2cccc(C)n2)C(C)=O)cc1`, the percent growth is 101%.

As for `CC(=O)NCC1CN(c2ccc(-c3ccc(CNCc4cn[nH]n4)cc3)c(F)c2)C(=O)O1` (centres undefined), the percent growth is 125%.

For the molecule `COc1ccc(S(=O)(=O)Nc2ccc(CN3CCN(C(=O)c4cccc(C#N)c4)CC3)cc2)cc1`, the percent growth was 113%.

`Cc1cc(C(=O)Nc2cnn(Cc3ccc(Cl)cc3Cl)c2)no1`: the percent growth is 121%.

In the case of `O=[N+]([O-])c1cn2c(n1)OC[C@@H](OCc1ccc(OC(F)(F)F)cc1)C2`, the percent growth is 97.3%.

In the case of `CC(C)C(Oc1cccc2ccccc12)C(=O)O` (centres undefined), the percent growth is 118%.

As for `O=C(NCCN1CCCC1)c1cc(NCCCCN2CCC(F)(F)CC2)nc2ccc(Cl)cc12`, the percent growth was 61.8%.

In the case of `Cc1cnc(CCNC(=O)c2cc(-c3ccc(Cl)cc3)cs2)[nH]1`, the percent growth is 94.3%.

As to `NCCC(O)C(=O)N[C@@H]1C[C@H](N)[C@@H](OC2O[C@H](CN)[C@@H](O)[C@H](O)[C@H]2O)[C@H](O)C1OC1O[C@H](CO)[C@@H](O)[C@H](N)[C@H]1O` (some centres undefined), the percent growth was 102%.

For `CCN(CC)S(=O)(=O)c1ccc(Cl)c(C(=O)Nc2ccc3nc(C)sc3c2)c1`, the percent growth was 119%.

For the molecule `Cc1cc(Nc2ccc(C(F)(F)F)cc2)n2ccnc2n1`, the percent growth is 77.4%.

For the molecule `CNC(=O)C1Cc2c([nH]c3cc(Cl)ccc23)C2(CCN(CCc3ccccc3)CC2)N1` (centres undefined), the percent growth was 70%.

With `O=C(Nc1c(O)cccc1-c1nc2c(C(=O)O)cccc2o1)c1cc(-c2ccccc2)on1`, the percent growth was 113%.

For the molecule `O=C(NCCN1CCCC1)c1cc(NCCN2CCOCC2)nc2ccc(Cl)cc12`, the percent growth is 85.5%.

With `COc1ccc(-c2cncc3ccc(C(=O)NCCCn4ccnc4)nc23)cc1`, the percent growth is 109%.

Regarding `Nc1ncc(Br)cc1-c1nc2cc(Cl)cnc2[nH]1`, the percent growth was 105%.

As for `COc1cccc(OCC(=O)c2ccc(Br)cc2)c1`, the percent growth was 81.3%.

Take `Nc1ncnc2c1c(Cc1cccc3ccccc13)nn2CC1CCNCC1`: the percent growth was 132%.

As for `NC(=O)c1cc(Br)ccc1OCCOc1ccccc1`, the percent growth was 92.8%.

In the case of `COc1ccc(Nc2ccccc2NC(=O)c2ccc(O)nc2)cc1`, the percent growth was 85.8%.

Turning to `Cc1cc(O)nc(-n2nc(C)cc2C)n1`, the percent growth is 66.4%.

Consider `O=C1[C@@H](Oc2ccccc2)[C@@H](c2ccc(Cl)cc2)N1CCn1cnc2c(NCc3ccccc3)ncnc21`, for which the percent growth was 98.5%.

In the case of `Nc1cccnc1Nc1ccc(Cl)cc1`, the percent growth was 80.6%.

Regarding `CNc1cc(C)nc(C2CN(C(=O)c3n[nH]c4ccccc34)CCO2)c1` (centres undefined), the percent growth is 103%.

As to `Nc1ncc(-c2cn[nH]c2)cc1-c1nc2cc(Cl)cnc2[nH]1`, the percent growth was 127%.

As for `CCCCc1ccc(NC(=O)Nc2ccc(O[C@H]3CCCC[C@@H]3N(C)c3ccccc3)c(F)c2)cc1`, the percent growth was 122%.

For the molecule `CN1CCN(c2nccc3nc(-c4ccc(F)c(F)c4)[nH]c23)CC1`, the percent growth was 52.1%.

As for `Cc1[nH]c2cc(F)cc(F)c2c(=O)c1-c1ccc(Oc2ccc(OC(F)(F)F)cc2)cc1`, the percent growth is 95.7%.

Turning to `O=C(NCCc1c[nH]c2ccccc12)c1cc2ccccc2oc1=O`, the percent growth was 109%.

For `O=C(NC1=NCCS1)c1sc2cc(F)ccc2c1Cl`, the percent growth was 107%.

As to `COc1cc(-c2cc(-c3ccc(S(C)(=O)=O)cc3)cnc2N)ccc1O`, the percent growth was 11.2% (active).

Turning to `CN(C(=O)c1cc2c(-c3cncnc3)cccc2[nH]1)c1ccccc1`, the percent growth is 51.3%.

With `CCCCN(CCCC)c1c(C#N)cc(S(=O)(=O)Nc2ccccc2)cc1C#N`, the percent growth is 85.7%.

Turning to `O=C(Nc1cccnc1)c1c(O)c2cccc3c2n(c1=O)CC3`, the percent growth was 85.3%.

Consider `CCOc1ccc(-c2nc(NC(=O)CS(=O)(=O)c3ccccc3)sc2C)cc1`, for which the percent growth is 51.4%.

With `O=C(Nc1nc(-c2ccccn2)cs1)C1CC1c1ccccc1F` (centres undefined), the percent growth was 46.7%.

With `CCc1nc2ccc(C(=O)NCc3ccc4c(c3)OCO4)cn2c1N(C)Cc1cccs1`, the percent growth is 44%.
